Source: PubChem BioAssay (several laboratories)
NadD inh: inhibitors of S. aureus NadD, primary screen, biochemical, colorimetric, uHTS; purified NadD enzyme, colorimetric absorbance read-out; inhibition, % at 20 µM; 0.78% of 360,000 active; in the data active = inhibition above about 26%
PP5 inh: PP5 phosphatase inhibitors, primary screen, biochemical, fluorescence; Serine/threonine-protein phosphatase 5 (Homo sapiens), P53041; purified PP5c, OMFP substrate fluorescence; inhibition, % at 6.7 µM; 0.18% of 320,000 active; AID 1987, 2009;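 active = inhibition above the campaign's mean inhibition across all tested compounds plus 3 SD, cut at about 9.5% in these data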;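 also: 0% = DMSO only and 100% = 100 µM cantharidin control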
Target sequence (P53041 whole entry, looked up): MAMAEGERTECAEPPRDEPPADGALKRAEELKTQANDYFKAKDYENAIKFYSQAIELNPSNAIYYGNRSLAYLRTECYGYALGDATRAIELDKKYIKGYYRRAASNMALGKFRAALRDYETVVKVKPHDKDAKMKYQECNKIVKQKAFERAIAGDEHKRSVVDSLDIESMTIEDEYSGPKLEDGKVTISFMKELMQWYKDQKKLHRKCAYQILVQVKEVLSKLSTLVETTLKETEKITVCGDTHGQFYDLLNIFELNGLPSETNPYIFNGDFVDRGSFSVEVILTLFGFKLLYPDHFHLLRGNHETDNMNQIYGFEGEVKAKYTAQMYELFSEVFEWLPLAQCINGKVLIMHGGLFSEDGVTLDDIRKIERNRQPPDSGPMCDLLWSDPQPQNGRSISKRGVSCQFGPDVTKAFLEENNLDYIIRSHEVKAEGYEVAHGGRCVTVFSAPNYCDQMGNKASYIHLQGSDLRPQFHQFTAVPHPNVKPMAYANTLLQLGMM
Rpn11 block: Rpn11 (PSMD14) deubiquitinase inhibitors, primary screen, biochemical, fluorescence polarization, uHTS; 26S proteasome non-ATPase regulatory subunit 14 (Homo sapiens), O00487; human 26S proteasome, Ub4-pepOG fluorescence polarization; 20S core pre-blocked with epoxomicin; inhibition, % at 20 µM; 0.59% of 360,000 active; AID 588493, 2011;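 active = inhibition at 20 µM, scaled to each plate's controls, above about 33%, limit read from the data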
PREPL inhibitor: PREPL enzyme inhibitors, primary screen, biochemical, fluorescence polarization; Prolyl endopeptidase-like (Homo sapiens), Q4J6C6; recombinant PREPL, fluorescence polarization activity-based probe; inhibition, % at 5.96 µM; 0.68% of 320,000 active; AID 2751, 2010; in the data active = inhibition above about 43%;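 also: 0% = enzyme with DMSO and 100% = wells lacking enzyme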
PP1 counter: PP1-alpha phosphatase inhibitors, primary screen, counter-screen for PP5 inhibitor project, biochemical, fluorescence, OMFP substrate, single point; Serine/threonine-protein phosphatase PP1-alpha catalytic subunit (Homo sapiens), P62136; purified PP1alpha; inhibition, % at 6.7 µM; 0.9% of 320,000 active; AID 2235, 2010;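 active = inhibition above the mean inhibition of all tested compounds plus 3 SD, computed separately for each screening campaign, cut at about 15% in these data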
NadD inh conf: inhibitors of S. aureus NadD, confirmation, biochemical, colorimetric, single concentration; shares compounds with NadD inh; purified S. aureus NadD, colorimetric enzyme assay; inhibition, % at 20 µM; 13% of 2,000 active; AID 624309, 2012; in the data active = inhibition mostly above about 42%, no sharp cut-off; inactive = mostly below about 42%
Starred values were filed as active, the others as inactive; nt = no result shown. A selection: hits, their analogues and other compounds. The true share with any hit is near 2.4%.

SMILES | NadD inh | PP5 inh | Rpn11 block | PREPL inhibitor | PP1 counter | NadD inh conf
COc1ccc(-c2nc3ccc(Cl)cn3c2Cc2cccc(Cl)c2)cc1OC | 5.8 | nt | 25.8 | nt | nt | nt
CSc1nc2ccccc2n1CC(=O)Nc1ccccc1 | -0.8 | -1.4 | 1.3 | -2.4 | 0.1 | nt
Cc1ccc(-c2cc(-c3ccccc3)c(C#N)c(N)n2)o1 | 40.8* | 4.8 | 11.4 | 25.7 | 3.4 | 47.9
O=C(O)C1CC=CCC1C(=O)N1CCN(c2nc(-c3ccccc3Cl)c3cc(Br)ccc3n2)CC1 (stereo not drawn) | 35.8* | 0.1 | 12.9 | -1.2 | 17.4* | 27.7
O=C(CN1C(=O)/C(=C/c2ccc(Cl)cc2)SC1=S)NC1C=CS(=O)(=O)C1 (stereo not drawn) | 5.1 | 1.9 | -0.9 | 23.9 | -6.5 | nt
Nc1cc(SCc2ccc(Cl)cc2Cl)ncn1 | 1.9 | nt | 4.1 | nt | nt | nt
O=C(Nc1ccc(NC(=S)NC(=O)c2cccs2)cc1)c1ccccc1 | 1.3 | -0.6 | 2.8 | 11.4 | -0.1 | nt
CCOC(=O)c1nn(-c2ccc(F)cc2)c(=O)c2c(N)scc12 | 8.0 | 3.0 | -1.8 | 15.6 | -2.3 | nt
NC(=O)c1ccc(-c2nnc(Nc3ccc(S(N)(=O)=O)cc3)c3ccccc23)cc1 | -0.8 | 2.5 | -2.5 | 6.4 | 4.4 | nt
CCc1ccc(/C=C/C(=O)c2cc(Br)ccc(=O)c2O)cc1 | 2.1 | 4.6 | 0.0 | 21.6 | 12.4 | nt
COc1ccc(-n2c(SCC(=O)Nc3ccccc3)nnc2-c2ccc(NS(=O)(=O)c3ccc(C)cc3)cc2)cc1 | 48.9* | 2.9 | 3.2 | 3.9 | 4.8 | 43.9
COC(=O)C1=C(O)/C(=C\c2ccc(CNC(=O)C(=O)Nc3ccc(C)c(C)c3)o2)N=C1C | 34.0* | 3.3 | 18.0 | 21.2 | 4.4 | 6.7
N#C/C(=C(/O)c1ccc([N+](=O)[O-])cc1)c1nc2ccccc2[nH]1 | 9.7 | 0.6 | -13.4 | -5.1 | -3.4 | nt
CCOc1ccc(-c2nnc(SCC(=O)Nc3ccc4c(c3)c3ccccc3n4CC)n2N)cc1 | 30.6* | 6.8 | -2.1 | 5.5 | 7.9 | 23.3
CCCCCCN1C[C@H](n2cc(-c3ccc(F)cc3)nn2)[C@@H](O)C[C@@H]1c1ccc(Cl)cc1 | 2.6 | nt | -9.2 | nt | nt | nt
CN1CCC2CC1c1cc(-c3ccc(C(F)(F)F)cc3)ccc12 (stereo not drawn) | -0.8 | nt | 1.7 | nt | nt | nt
CC(C)C[C@@H](CN)NC(=O)c1nc[nH]c1C(=O)N[C@@H](C)C(=O)CNC[C@H](CC(C)C)NC(=O)c1nc[nH]c1C(=O)N[C@@H](Cc1ccccc1)C(=O)O | 31.9* | nt | 11.1 | nt | nt | 45.7
COc1ccc(-c2nn(-c3ccccc3)cc2/C=N/NC(=O)c2cccc(S(=O)(=O)Nc3ccccc3Cl)c2)cc1 | 41.8* | 3.9 | 2.6 | 4.4 | 5.3 | 15.8
COc1ccc(C2CC(c3cccs3)=NN2C(=O)CSc2nc(=O)n3ccc(C)cc3n2)cc1 (stereo not drawn) | 46.4* | 3.9 | 20.4 | 20.3 | 11.2 | 43.8
CCc1nnc(NC(=O)CSc2nc(-c3ccccc3)cc(-c3ccc(F)cc3)c2C#N)s1 | 43.9* | -0.4 | 32.5 | -2.6 | -2.6 | 3.6
CC(O)/C=C/c1ccc2ccccc2n1 (stereo not drawn) | -4.1 | 2.3 | -10.6 | 6.9 | -2.1 | nt
N#Cc1c(NC(=O)CSc2nnc(-c3ccco3)n2-c2ccccc2)sc2c1CCC2 | 40.8* | 1.1 | 10.2 | -1.8 | 6.6 | 19.3
Cc1ccc(Cl)cc1N1CCN(S(=O)(=O)c2ccc3c(c2)CC(=O)N3C)CC1 | 28.5* | 2.1 | 3.1 | -2.8 | 6.9 | 10.2
O=C(/C=C/c1ccco1)c1ccc(NC(=O)C23CC4CC(CC(C4)C2)C3)cc1 | 32.8* | -2.5 | 32.6 | -2.6 | -1.3 | 11.4
CCN(Cc1ccccc1)S(=O)(=O)c1ccc(C(=O)N(CCCN(C)C)c2nc3cc4c(cc3s2)OCO4)cc1 | 4.8 | 1.6 | -9.5 | 10.9 | 9.2 | nt
